Compounds without any hit were thinned out: in the full panel of roughly 79,000, 15% have a hit. Active and inactive are the calls of the source. Rule as the data show it: active = growth inhibition above about 70%; inactive = the rest.
Assays:
[1] = NCI Yeast Anticancer Drug Screen. Data for the sgs1 strain (AID 173);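 also: 0% = growth of vehicle-only control cultures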; settings: S. cerevisiae sgs1 mutant, active compounds read high
Summary of the method: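 Strain with an altered DNA repair or cell cycle pathway exposed to compound. Growth then measured. Value = inhibition versus vehicle control.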

[2] = NCI Yeast Anticancer Drug Screen. Data for the mlh1 rad18 strain (AID 175); settings: S. cerevisiae mlh1 rad18 strain growth inhibition, active compounds read high
Summary of the method: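 A repair-deficient yeast strain is exposed to test compound, and growth is scored relative to vehicle-treated controls.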

[3] = NCI Yeast Anticancer Drug Screen. Data for the rad18 strain (AID 177); settings: S. cerevisiae rad18 mutant growth inhibition, active compounds read high
Summary of the method: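 DNA-repair-defective yeast; compound treatment; growth inhibition scored against vehicle.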

[4] = NCI Yeast Anticancer Drug Screen. Data for the rad52 strain (AID 147);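 also: 0% = growth of vehicle-treated control cultures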; settings: S. cerevisiae rad52 mutant growth inhibition, active compounds read high
Summary of the method: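 Growth of repair-deficient yeast cells was compared between compound-treated and vehicle-treated cultures to give percent inhibition.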

[5] = NCI Yeast Anticancer Drug Screen. Data for the rad50EPP+ strain (AID 151);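 also: 0% = growth of vehicle-treated control cultures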; settings: S. cerevisiae rad50 mutant strain, active compounds read high
Summary of the method: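 Measured: growth inhibition of rad50EPP+ yeast. Reference: vehicle-treated controls. Screen uses strains with defined genetic alterations in DNA damage repair or cell cycle control.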

[6] = NCI Yeast Anticancer Drug Screen. Data for the mgt1 strain (AID 153); settings: S. cerevisiae mgt1 mutant growth inhibition, active compounds read high
Summary of the method: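 Compounds were applied to mgt1 mutant yeast, and growth was then compared against vehicle-treated control cultures to give percent inhibition.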

[7] = NCI Yeast Anticancer Drug Screen. Data for the rad50 strain (AID 155);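 also: 0% = growth of vehicle-only cultures of the same strain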; settings: S. cerevisiae rad50 strain growth inhibition, active compounds read high
Summary of the method: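 DNA repair mutant yeast, compound exposure, growth read-out; inhibition is taken relative to vehicle.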

[8] = NCI Yeast Anticancer Drug Screen. Data for the mec2-1 strain (AID 157); settings: S. cerevisiae mec2-1 strain, active compounds read high
Summary of the method: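 Compounds were applied to mec2-1 yeast cells. Their growth was then compared with that of vehicle-treated cultures to give growth inhibition.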

[9] = NCI Yeast Anticancer Drug Screen. Data for the rad14 strain (AID 159);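 also: 0% = growth of vehicle-treated control cultures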; settings: S. cerevisiae rad14 strain growth inhibition, active compounds read high
Summary of the method: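 DNA repair-defective yeast, compound-exposed; % growth inhibition derived by comparison with vehicle-treated controls.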

[10] = NCI Yeast Anticancer Drug Screen. Data for the sgs1 mgt1 strain (AID 161);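 also: 0% = growth of cultures given vehicle only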; settings: S. cerevisiae sgs1 mgt1 strain, active compounds read high
Summary of the method: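 Yeast cells carrying a defined DNA-repair defect were exposed to test compounds. Growth inhibition was measured relative to vehicle-treated controls.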

[11] = NCI Yeast Anticancer Drug Screen. Data for the CLN2oe strain (AID 163);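 also: 0% = growth of vehicle-only control cultures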; settings: S. cerevisiae CLN2oe strain, active compounds read high
Summary of the method: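 Cells of an engineered yeast line with disturbed cell-cycle regulation are treated with compound. Inhibition of growth is then calculated relative to the vehicle-treated reference.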

[12] = NCI Yeast Anticancer Drug Screen. Data for the cln2 rad14 strain (AID 165);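 also: 0% = growth equal to vehicle treated cultures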; settings: S. cerevisiae cln2 rad14 strain, active compounds read high
Summary of the method: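 Strain: cln2 rad14 yeast, altered in cell cycle control and DNA damage repair. Read-out: growth inhibition vs vehicle.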

[13] = NCI Yeast Anticancer Drug Screen. Data for the bub3 strain (AID 167); settings: S. cerevisiae bub3 mutant strain, active compounds read high
Summary of the method: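 In this screen, a yeast mutant lacking normal mitotic checkpoint function is challenged with compound. Relative growth versus vehicle gives the inhibition value.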

[14] = NCI Yeast Anticancer Drug Screen. Data for the wt2 strain (AID 169);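 also: 0% = growth of vehicle-treated yeast cultures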; settings: S. cerevisiae wt2 strain growth inhibition, active compounds read high
Summary of the method: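 Growth of compound-treated yeast is measured and expressed as inhibition relative to vehicle-only controls.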

[15] = NCI Yeast Anticancer Drug Screen. Data for the mlh1 strain (AID 171);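 also: 0% = growth of vehicle-treated control cultures of the same strain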; settings: S. cerevisiae mlh1 strain growth inhibition, active compounds read high
Summary of the method: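 Test agents were incubated with yeast bearing a defined DNA damage repair or cell cycle control alteration; values are growth inhibition normalised to vehicle-treated cultures.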

[16] = NCI Yeast Anticancer Drug Screen. Data for the wt1 strain (AID 149);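 also: 0% = growth of vehicle-treated wt1 cultures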; settings: S. cerevisiae wt1 strain (SPY 50644) growth inhibition, active compounds read high
Summary of the method: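 wt1 strain grown with compound or vehicle; inhibition taken from the growth difference.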

[17] = at 5.0 µM (retest, dose inferred, filed as 0.5)
[18] = at 50.0 µM (retest, dose inferred, filed as 5.0)

Measured: growth inhibition

[N-]=[N+]=NC1=C(c2ccccn2)C(=O)c2cccc3cccc1c23
active: [3]; at 100.0 µM 85%
inactive: [1]; at 1.2 µM -2% | [1]; at 3.7 µM 1% | [1]; at 11.0 µM 6% | [1]; at 33.0 µM 37% | [1]; at 100.0 µM 67% | [2]; [17] 4% | [2]; [18] 52% | [2]; at 50.0 µM 59% | [3]; at 1.2 µM 0% | [3]; at 3.7 µM 6% | [3]; at 11.0 µM 12% | [3]; at 33.0 µM 58%

COc1ccccc1N=NC(C(=O)c1ccccc1)C(=O)c1ccccc1
inactive: [4]; at 1.2 µM 3% | [4]; at 3.7 µM 22% | [4]; at 11.0 µM 16% | [5]; at 1.2 µM -47% | [5]; at 3.7 µM -21% | [5]; at 11.0 µM 1% | [5]; at 33.0 µM 17% | [5]; at 100.0 µM 62% | [6]; at 1.2 µM -29% | [6]; at 3.7 µM -24% | [6]; at 11.0 µM 4% | [7]; at 1.2 µM -50% | [7]; at 3.7 µM -50% | [7]; [17] 34% | [7]; at 11.0 µM -16% | [8]; at 1.2 µM -57% | [8]; at 3.7 µM -31% | [8]; [17] -3% | [8]; at 11.0 µM -25% | [9]; at 1.2 µM -33% | [9]; at 3.7 µM -29% | [9]; at 11.0 µM -14% | [10]; [17] 22% | [11]; at 1.2 µM 16% | [11]; at 3.7 µM -5% | [11]; at 11.0 µM -4% | [12]; [17] 10% | [13]; at 1.2 µM 4% | [13]; at 3.7 µM -17% | [13]; [17] 5% | [13]; at 11.0 µM 17% | [14]; at 1.2 µM -10% | [14]; at 3.7 µM 5% | [14]; at 11.0 µM -6% | [15]; at 1.2 µM -25% | [15]; at 3.7 µM -27% | [15]; at 11.0 µM -1% | [1]; at 1.2 µM -37% | [1]; at 3.7 µM -6% | [1]; at 11.0 µM -4% | [2]; [17] -7% | [3]; at 1.2 µM -5% | [3]; at 3.7 µM 10% | [3]; at 11.0 µM 9%
active: [4]; at 33.0 µM 97% | [4]; at 100.0 µM 97% | [6]; at 33.0 µM 96% | [6]; at 100.0 µM 98% | [7]; at 33.0 µM 96% | [7]; [18] 96% | [7]; at 50.0 µM 93.4% | [7]; at 100.0 µM 96% | [8]; at 33.0 µM 91% | [8]; [18] 96% | [8]; at 50.0 µM 94.5% | [8]; at 100.0 µM 97% | [9]; at 33.0 µM 98% | [9]; at 100.0 µM 97% | [10]; [18] 95% | [10]; at 50.0 µM 93.7% | [11]; at 33.0 µM 94% | [11]; at 100.0 µM 97% | [12]; [18] 95% | [12]; at 50.0 µM 88.8% | [13]; at 33.0 µM 95% | [13]; [18] 97% | [13]; at 50.0 µM 92.5% | [13]; at 100.0 µM 97% | [14]; at 33.0 µM 92% | [14]; at 100.0 µM 97% | [15]; at 33.0 µM 94% | [15]; at 100.0 µM 96% | [1]; at 33.0 µM 96% | [1]; at 100.0 µM 96% | [2]; [18] 97% | [2]; at 50.0 µM 92.5% | [3]; at 33.0 µM 96% | [3]; at 100.0 µM 98%

COC1=CC(=O)C2C(C1=O)C(c1ccc(Cl)cc1)[C@@H]2C (some centres undefined)
inactive: [16]; at 1.2 µM 11% | [16]; at 3.7 µM 23% | [5]; at 1.2 µM 29% | [5]; at 3.7 µM 64% | [6]; at 1.2 µM 21% | [6]; at 3.7 µM 30% | [7]; at 1.2 µM 2% | [7]; at 3.7 µM 12% | [7]; [17] 4% | [8]; at 1.2 µM 34% | [8]; at 3.7 µM 49% | [8]; [17] -12% | [9]; at 1.2 µM -3% | [9]; at 3.7 µM 12% | [10]; [17] -10% | [11]; at 1.2 µM 19% | [11]; at 3.7 µM 29% | [12]; [17] 30% | [13]; at 1.2 µM 24% | [13]; at 3.7 µM 53% | [13]; [17] 41% | [14]; at 1.2 µM 6% | [14]; at 3.7 µM 22% | [15]; at 1.2 µM 20% | [15]; at 3.7 µM 39% | [1]; at 1.2 µM 33% | [1]; at 3.7 µM 48% | [2]; [17] 23% | [3]; at 1.2 µM 14% | [3]; at 3.7 µM 29%
active: [16]; at 11.0 µM 99% | [16]; at 33.0 µM 99% | [16]; at 100.0 µM 99% | [5]; at 11.0 µM 98% | [5]; at 33.0 µM 98% | [5]; at 100.0 µM 98% | [6]; at 11.0 µM 99% | [6]; at 33.0 µM 99% | [6]; at 100.0 µM 99% | [7]; at 11.0 µM 98% | [7]; at 33.0 µM 98% | [7]; [18] 98% | [7]; at 50.0 µM 90.5% | [7]; at 100.0 µM 98% | [8]; at 11.0 µM 99% | [8]; at 33.0 µM 98% | [8]; [18] 99% | [8]; at 50.0 µM 93.8% | [8]; at 100.0 µM 99% | [9]; at 11.0 µM 98% | [9]; at 33.0 µM 99% | [9]; at 100.0 µM 99% | [10]; [18] 98% | [10]; at 50.0 µM 92% | [11]; at 11.0 µM 99% | [11]; at 33.0 µM 99% | [11]; at 100.0 µM 99% | [12]; [18] 98% | [12]; at 50.0 µM 90.5% | [13]; at 11.0 µM 99% | [13]; at 33.0 µM 99% | [13]; [18] 99% | [13]; at 50.0 µM 90.8% | [13]; at 100.0 µM 99% | [14]; at 11.0 µM 94% | [14]; at 33.0 µM 98% | [14]; at 100.0 µM 99% | [15]; at 11.0 µM 98% | [15]; at 33.0 µM 99% | [15]; at 100.0 µM 99% | [1]; at 11.0 µM 99% | [1]; at 33.0 µM 99% | [1]; at 100.0 µM 98% | [2]; [18] 98% | [2]; at 50.0 µM 90.5% | [3]; at 11.0 µM 97% | [3]; at 33.0 µM 99% | [3]; at 100.0 µM 99%
